Drawing on the supplement of paper PMC3484114, this text covers cell growth for 40 compounds.

± gives the standard deviation.

The test system of this test is OVCAR-3-derived ovarian cancer stem-like cells (spheroids). The test can be described thus: cell growth relative to untreated control; higher = more growth (less inhibition). The note with it: 2.29 µM; 96 h. In a few lines: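 Percent growth was calculated against untreated wells once blanks were subtracted and Grubbs outliers removed. The cells were OVCAR-3 spheroid-derived stem-like cells, trypsinized and plated at 50,000 cells/mL in stem cell medium on ultra-low attachment 96-well plates for a 24 h preincubation. They were then exposed to compounds at 2.29 uM for 96 h at 37°C, 5% CO2, in 4 replicate wells, and viability was measured by TOX8 resazurin fluorescence (ex 560/em 590 nm) after 4 h.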
Regarding `CN1c2c(nc(N)[nH]c2=O)NCC1CCNc1ccc(C(=O)NC(CCC(=O)O)C(=O)O)cc1` (stereo not given), the cell growth was 101 ± 20%.

The compound `O=C1/C(=C\c2ccc(Cl)c(Cl)c2)CN(C(=O)CCN2CCOCC2)C/C1=C\c1ccc(Cl)c(Cl)c1` showed a cell growth of 63.5 ± 9.5%.

In turn, `COc1ccc(-c2cc(=O)c3c(O)cc(O)cc3o2)cc1OC` came in with a cell growth of 4.9 ± 3.4%.

`Cc1c(Cl)cccc1NC(=O)CC1Sc2ccccc2NC1=O` (stereo not given): the cell growth worked out at 116 ± 8.3%.

The compound `Cc1ccccc1NC(=O)C(=O)C(C#N)c1ccccc1C` (stereo not given) came in with a cell growth of 7.3 ± 3.2%.

`O=C([O-])c1cc(I)cc(I)c1O.O=C([O-])c1cc(I)cc(I)c1O.[Mn+2]` had a cell growth of 77.4 ± 10%.

`COC(=O)C1c2cc3c(c(O)c2C(OC2OC(C)C(OC)C(C)(OC)C2OC)CC1(C)O)C(=O)c1c(O)cc2c(c1C3=O)OC1OC2(C)C(O)C(N(C)C)C1O` (stereo not given) showed a cell growth of 51.8 ± 47%.

Regarding `CC(=O)c1ccc(Oc2ccc(/C(C)=N/N=C(N)N)cc2)cc1`, the cell growth came out at 32.4 ± 7.5%.

Compound `O=C1c2ccccc2-c2c1c1ccccc1c(=O)n2Cc1ccccc1` yielded a cell growth of 86.2 ± 51%.

Compound `COc1cc(/C=C(\C)c2ccc3c(c2)OCO3)cc(OC)c1OC` came in with a cell growth of 162 ± 21%.

`Nc1ncnc2c1ncn2[C@@H]1O[C@H](CO)C[C@H]1O` showed a cell growth of 89.8 ± 18%.

Turning to `Clc1ccc(C(c2ccccc2Cl)C(Cl)Cl)cc1` (stereo not given), the cell growth turned out to be 128 ± 48%.

For the compound `CCC1=C(C[C@H]2NCCc3cc(OC)c(OC)cc32)C[C@H]2c3cc(OC)c(OC)cc3CCN2C1`, the cell growth worked out at 21.1 ± 7.4%.

Consider `Cc1cccc(C)c1NC(=O)C(=O)C(c1ccccc1Cl)S(=O)(=O)Cc1ccccc1Cl` (stereo not given), for which the cell growth amounted to 85.2 ± 16%.

In turn, `CN(CCc1ccccn1)c1ccc2c(c1)C(=O)c1ccccc1-2` returned a cell growth of 103 ± 32%.

Consider `CCCCCCCCCCNCCSSCc1ccc(Cl)cc1`, for which the cell growth was determined as 126 ± 23%.

Regarding `COC1C(O)=C2C(=O)OC(C)(O)/C=C/C=C\C=C/C=C/C(c3ccccc3)NC(=O)/C=C/C=C/C=C/C=C/C2(C)C1O` (stereo not given), the cell growth stood at 71.7 ± 31%.

Consider `COc1ccc(NC(=O)C(=O)/C=C(\O)c2ccccc2)cc1`, for which the cell growth worked out at 107 ± 46%.

As for `C=C1C(=O)C2=CC1CCC(=O)C1(C)CCC(OC(C)=O)C(C)(C)C1CC2O` (stereo not given), the cell growth worked out at 30.4 ± 11%.

As for `COC(=O)C(=O)C(C(=O)C(=O)Nc1cc(C)ccc1C)c1nc2ccc(C(=O)c3ccccc3)cc2[nH]c1=O` (stereo not given), the cell growth turned out to be 91.5 ± 15%.

Turning to `Cc1cc2nc(C=C(C(F)(F)F)C(F)(F)F)oc2cc1C`, the cell growth was found to be 130 ± 36%.

`COc1ccc2oc(-c3ccncc3)cc(=O)c2c1` had a cell growth of 122 ± 9.1%.

Take `C[n+]1ccc(Nc2ccc(NC(=O)c3ccc(Nc4cc[n+](C)c5ccc([N+](=O)[O-])cc45)cc3[N+](=O)[O-])cc2)cc1`: the cell growth is 70 ± 17%.

In the case of `COC(=O)C1=CC(=O)C(C(=O)Nc2ccc(OC)cc2)C(c2ccccc2)O1` (stereo not given), the cell growth was found to be 96.3 ± 45%.

In turn, `O=C1C2=Nc3ccccc3C(O)N2c2ccccc21` (stereo not given) came in with a cell growth of 91 ± 12%.

In the case of `C=C(CN(C)C)C(=O)c1ccccc1Cl`, the cell growth is 84 ± 22%.

Consider `O=C(CC(O)(C(F)(F)F)C(F)(F)Cl)CC(O)(C(F)(F)F)C(F)(F)Cl` (stereo not given), for which the cell growth amounted to 66.8 ± 21%.

Take `CCN(CC)CCNc1ccc(C)c2sc3ccccc3c(=O)c12`: the cell growth was 77.7 ± 26%.

In the case of `C=C1CC[C@@H]2[C@](C)(CO)[C@H](O)CC[C@@]2(C)[C@@H]1C/C=C1/C(=O)OC[C@H]1O`, the cell growth is 119 ± 38%.

`CCCCCCCCCCCCCCCC[N+](C)(C)Cc1ccc(F)cc1` gave a cell growth of 54.1 ± 9.8%.

Compound `O=C1OC(c2ccco2)=N/C1=C\c1ccc(Cl)c(Cl)c1` showed a cell growth of 17.7 ± 5%.

`NC1N=C(c2ccc(Cl)cc2)C2=C(N1)c1ccccc1CC2` (stereo not given) yielded a cell growth of 85.7 ± 6.7%.

`O=C1C(c2cnc3ccccc3n2)=C(O)c2ccccc21` displayed a cell growth of 197 ± 48%.

In the case of `O=C1C(Br)=C(Br)C(=O)c2ccccc21`, the cell growth is 3.3 ± 4%.

The compound `COc1c(O[C@@H]2O[C@H](CO)[C@@H](O)[C@H](O)[C@H]2O)cc2c(c1OC)-c1ccc(OC)c(=O)cc1[C@@H](NC(C)=O)CC2` had a cell growth of 119 ± 20%.

`O=C1C=CC(CC(=O)c2ccc3ccccc3c2)O1` (stereo not given) yielded a cell growth of 112 ± 18%.

Compound `[Cl][Pt+2][Cl].[NH-]C1CCCCC1[NH-]` (stereo not given) yielded a cell growth of 98.5 ± 28%.

With `Cc1cc(NCCCCCCCNc2cc(C)nc3cc(N)ccc23)c2ccc(N)cc2n1`, the cell growth was 96.4 ± 25%.

For `N#CC1CC(c2ccccc2)Nc2cc(Cl)ccc2N1` (stereo not given), the cell growth amounted to 80.4 ± 20%.

`S=C(Nc1ccccc1)N(/N=C/C=C/c1ccccc1)c1nnc(-c2ccccc2)c(-c2ccccc2)n1` yielded a cell growth of 132 ± 57%.
